Results filed as inconclusive are left out. Values without a mark were called inactive. Active and inactive are the calls of the source. Calls follow the shape of the dose curve; as a rule, active = well fitted cell-killing curve with a large enough effect; inconclusive = small, poorly fitted or top-dose-only effect, or effect the other way; inactive = no such curve, though single readings can be large or run the other way.
Experiments:
[1] = Viability qHTS for spleen associated tyrosine kinase inhibitor (SYKi) naive MV4-11 cells (AID 1963823); also: nearly all actives have a fitted effect of over 40% in size
Outline: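 Cells: MV4-11, SYK inhibitor naive, 500 per well. Treatment: library compounds, 72 hr, 37 C, 5% CO2. Read-out: CellTiter-Glo luminescence after 10 min RT.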

[2] = Viability qHTS for spleen associated tyrosine kinase inhibitor (SYKi) drug resistant MV4-11 cells (AID 1963824); also: nearly all actives have a fitted effect of over 35% in size
Outline: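 SYK-inhibitor-resistant MV4-11 AML cells were seeded at 500 per well onto compound and cultured 72 hours (37 °C, 5% CO2). CellTiter-Glo was then added, and after 10 min at room temperature, luminescence gave viability.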
Potency is read from the fitted curve at half-maximal effect.

SMILES	viability (% of control) [1]	viability, % of control [2]	Potency [1]	Potency [2]
C=CC(C)(O)CC/C=C(\C)C(=O)O[C@H]1[C@H](O)[C@@H](CO)O[C@@H](OC(=O)[C@]23CCC(C)(C)CC2C2=CCC4[C@@]5(C)CC[C@H](O[C@@H]6O[C@H](CO[C@@H]7OC[C@H](O)[C@H](O)[C@H]7O[C@@H]7OC[C@@H](O)[C@H](O)[C@H]7O)[C@@H](O)[C@H](O)[C@H]6O)C(C)(C)C5CC[C@@]4(C)[C@]2(C)CC3)[C@@H]1OC1OC(C)C(O[C@@H]2OC[C@@H](O)[C@H](O[C@@H]3OC[C@@H](O)[C@H](O)[C@H]3O)[C@H]2O)C(O)C1O (some centres not stated)	65.2% [at 9.25 µM]	77.8% [at 9.25 µM]		
CO[C@H]1C[C@H](O[C@H]2CC[C@]3(CO)[C@H]4CC[C@]5(C)[C@@H](C6=CC(=O)OC6)CC[C@]5(O)[C@@H]4CC[C@]3(O)C2)O[C@H](C)[C@H]1O			100 nM (active)	63.2 nM (active)
O=C1CN=C(c2ccccc2Cl)c2cc(Br)ccc2N1			inactive	inactive
C[C@]12CC[C@H](O)C[C@H]1CC[C@@H]1[C@@H]2[C@H](O)C[C@]2(C)[C@@H](c3ccc(=O)oc3)CC[C@]12O			18.4 nM (active)	14.6 nM (active)
C[C@@H]1C[C@@H](O)[C@]2(O)O[C@@H]3C[C@@]4(C=O)C(CC[C@@H]5C4CC[C@]4(C)[C@@](O)(C6=CC(=O)OC6)CC[C@]54O)C[C@H]3OC2O1 (some centres not stated)			796 nM (active)	709 nM (active)
CC(C)(O)/C=C/C(=O)[C@](C)(O)[C@H]1[C@H](O)C[C@@]2(C)[C@@H]3CC=C4[C@@H](C[C@H](O)C(=O)C4(C)C)[C@]3(C)C(=O)C[C@]12C			317 nM (active)	282 nM (active)
COC1=CC(=O)O[C@@H](/C=C/c2ccccc2)C1			inactive	inactive
CN(C)[C@@H]1C(=O)C(C(N)=O)=C(O)[C@@]2(O)C(=O)C3=C(O)c4c(O)ccc(Cl)c4[C@@](C)(O)C3C[C@@H]12 (some centres not stated)			inactive	inactive
C=C1C(=O)O[C@@H]2[C@H]3C(=C)[C@@H](O)C[C@H]3C(=C)C[C@@H](O)[C@@H]12			3660 nM (active)	3660 nM (active)
Fc1cc(F)c2c(c1)C1C=CCC1C(c1cccnc1)N2 (configuration not stated)			3660 nM (active)	2910 nM (active)
O=C(O)P(=O)(O)O			inactive	inactive
CC(C)(O)/C=C/C(=O)[C@](C)(O)[C@H]1[C@H](O)C[C@@]2(C)[C@@H]3CC=C4[C@@H](C=C(O)C(=O)C4(C)C)[C@]3(C)C(=O)C[C@]12C			59.6 nM (active)	37.6 nM (active)
Cc1cccc(NC(=O)c2ccc(C(F)(F)F)cc2C(=O)O)n1			inactive	inactive
C#C[C@]1(O)CC[C@H]2[C@@H]3CC[C@H]4Cc5nc6nc7ccccc7n6cc5C[C@]4(C)[C@H]3CC[C@@]21C			9200 nM (active)	7310 nM (active)
COC1CC(O[C@H]2CC[C@@]3(C)C(=CCC4C3C(O)[C@@H](O)[C@]3(C)[C@@H](C(C)=O)CC[C@]43O)C2)OC(C)C1OC1CC(OC)C(OC2OC(C)C(O)C(O)C2O)C(C)O1 (some centres not stated)	67.1% [at 9.25 µM]	103% [at 9.25 µM]		
C[C@H]1O[C@@H](n2cnc3c(N)ncnc32)C[C@@H]1O			inactive	inactive
CC(=O)OC12C(O)C(C)C3(O)C4C=C(C)C(=O)C4CC(CO)=CC3C1C2(C)C (configuration not stated)			inactive	inactive
CC[C@@H]1C[C@H]2CC[C@H](O2)[C@H](C)C(=O)O[C@@H](C)C[C@@H]2CC[C@@H](O2)[C@@H](C)C(=O)O[C@H](CC)C[C@H]2CC[C@H](O2)[C@H](C)C(=O)O[C@@H](C)C[C@@H]2CC[C@@H](O2)[C@@H](C)C(=O)O1			30.6 nM (active)	19.3 nM (active)
CN=C(NS(=O)(=O)c1ccc(Cl)cc1)N1C[C@H](c2ccccc2)C(c2ccc(Cl)cc2)=N1			20600 nM (active)	20600 nM (active)
CC[C@H]1CN2CC[C@H]1C[C@@H]2[C@@H](O)c1ccnc2ccc(OC)cc12			inactive	inactive
COC1CC(O[C@H]2CC[C@]3(C)C4CC[C@]5(C)[C@@H](C6=CC(=O)OC6)[C@@H](OC(C)=O)C[C@]5(O)C4CC[C@@H]3C2)OC(C)C1O (some centres not stated)			252 nM (active)	178 nM (active)
CC[C@@H](C)[C@H]1C(=O)O[C@H](C(C)C)C(=O)N(C)[C@@H](C(C)C)C(=O)O[C@H](C(C)C)C(=O)N(C)[C@@H](C(C)C)C(=O)O[C@H](C(C)C)C(=O)N1C			5440 nM (active)	2730 nM (active)
CC(=O)O[C@H]1CN2CCC1CC2			inactive	inactive
CC(=O)OC[C@]12C[C@H](OC(C)=O)C(C)=C[C@H]1O[C@@H]1[C@H](O)[C@@H](O)[C@@]2(C)[C@]12CO2			inactive	inactive
c1cncc(OC[C@@H]2CCN2)c1			inactive	inactive
CCC1C2CC3C4N(C)c5ccccc5C45CC(C2C5O)N3C1O (configuration not stated)			inactive	inactive

SMILES	viability (% of control) [1]	viability, % of control [2]	Potency [1]	Potency [2]
CNC(=O)NC(O)C(Cl)(Cl)Cl (configuration not stated)			inactive	inactive
C/C=C(\C)C(=O)OC1C(C)OC(OC2C(C)OC(OC3CCC4(C)C(=CCC5C4CCC4(C)C(C(C)OC6OC(COC7OC(CO)C(O)C(O)C7O)C(O)C(O)C6O)CCC54O)C3)CC2OC)C(O)C1OC (configuration not stated)	78.5% [at 9.25 µM]	105% [at 9.25 µM]		
CC1=C[C@H]2O[C@@H]3[C@H](O)[C@@H](O)[C@](C)([C@@]2(CO)C[C@@H]1O)[C@]31CO1			820 nM (active)	731 nM (active)
C[C@@]1(CO)[C@H](O)CC[C@@]2(C)[C@H]1CC[C@H]1C[C@@H]3C[C@@]12CC[C@]3(O)CO			1010 nM (active)	1010 nM (active)
CC(=O)O[C@H]1C[C@]2(O)[C@@H]3CC[C@@H]4C[C@@H](O)CC[C@]4(C)[C@H]3CC[C@]2(C)[C@H]1c1ccc(=O)oc1			25.9 nM (active)	23.1 nM (active)
Clc1ccc([C@]23CNC[C@H]2C3)cc1Cl			inactive	inactive
COc1cccc(NCC(F)Cn2c3ccc(Br)cc3c3cc(Br)ccc32)c1 (configuration not stated)			2060 nM (active)	2060 nM (active)
CC(=O)O[C@@H]1CC2C(C)(C)C(=O)C=C[C@]2(C)C2CC[C@]3(C)C(=CC(=O)O[C@H]3c3ccoc3)[C@@]21C (some centres not stated)			11600 nM (active)	13000 nM (active)
C=C(C)C(=O)O[C@H]1[C@@H]2[C@H](C)C(=O)O[C@@H]2C[C@@H](C)[C@@H]2C=CC(=O)[C@]21C			1430 nM (active)	1140 nM (active)
COC1C=CC23c4cc5c(cc4COC2(O)CN(C)C3C1)OCO5 (configuration not stated)			inactive	inactive
CN1Cc2c(ccc3c2OCO3)[C@@H]2[C@H]1c1cc3c(cc1C[C@@H]2O)OCO3			3210 nM (active)	2550 nM (active)
COC(=O)C12C(=O)C(C)(O)C(=O)C1(C)C(C)=CC1C34CCC(OC3=O)C(C)(CO)C4CCC12C (configuration not stated)			inactive	inactive
CN1CCCCC1Cn1cc(C(=O)c2cc([N+](=O)[O-])ccc2I)c2ccccc21 (configuration not stated)			14600 nM (active)	10300 nM (active)
CO[C@H]1[C@H](O)[C@H](O[C@H]2CC[C@]3(C)C4CC[C@]5(C)[C@H](C6=CC(=O)OC6)CC[C@]5(O)C4CC[C@@H]3C2)O[C@@H](C)[C@@H]1O (some centres not stated)			25.2 nM (active)	11.2 nM (active)
CO/C1=C\C(C)=C\[C@@H](C)[C@@H](O)[C@@H](C)C/C(C)=C/C=C/[C@H](OC)[C@@H]([C@@H](C)[C@@H](O)[C@H](C)[C@@]2(O)C[C@@H](O)[C@H](C)[C@@H](C(C)C)O2)OC1=O			21.7 nM (active)	17.2 nM (active)
CC[C@H]1/C=C\C=C/C[C@@H](C)[C@H](O)[C@@](C)(O)C(=O)[C@@H](C)[C@H](O)[C@@H](C)C(=O)[C@@H](C)[C@H](O)[C@@H](C)/C=C\C(=O)O[C@@H]2[C@H](C)[C@H](CC1)O[C@]1(CC[C@H](C)[C@H](C[C@@H](C)O)O1)[C@H]2C			9.2 nM (active)	6.5 nM (active)
COP(=O)(OC)C(O)C(Cl)(Cl)Cl (configuration not stated)			inactive	inactive
C=CC(C)(C)c1[nH]c2c(CC=C(C)C)cc(CC=C(C)C)cc2c1C[C@@H]1NC(=O)[C@H](C)NC1=O			inactive	inactive
C[C@H](CCC(=O)O)C[C@H](C)C[C@H](C)C(=O)/C=C(\O)[C@H](C)C[C@H](C)C/C=C/[C@@H](C)[C@@H](O)[C@@H](C)[C@@H](O)C[C@@H]1CC[C@@](C)([C@H]2CC[C@@](C)([C@@H](C)O)O2)O1			2520 nM (active)	2820 nM (active)
COc1ccc2c(c1)/C(=C/c1cnc[nH]1)C(=O)N2			461 nM (active)	1640 nM (active)
COC(=O)C1(C)CCC(O)C2(C)c3cc(O)c(C(C)C)cc3C(O)C(OC(C)=O)C12 (configuration not stated)			inactive	inactive
CC[C@H](C)[C@@H]([C@@H](CC(=O)N1CCC[C@H]1[C@H](OC)[C@@H](C)C(=O)N[C@@H](Cc1ccccc1)c1nccs1)OC)N(C)C(=O)[C@@H](NC(=O)C(C)(C)N)C(C)C			inactive	inactive
COC1CC(O[C@H]2CC[C@]3(C=O)C4CC[C@]5(C)[C@@H](C6=CC(=O)OC6)CC[C@]5(O)[C@@H]4CC[C@@H]3C2)OC(C)C1O[C@@H]1O[C@H](CO)[C@@H](O[C@@H]2O[C@H](CO)[C@@H](O)[C@H](O)[C@H]2O)[C@H](O)[C@H]1O (some centres not stated)			174 nM (active)	123 nM (active)
CC1N=C(N)OC1c1ccccc1 (configuration not stated)			inactive	inactive
C[C@]12CC[C@H]3[C@@H](CCC4=C/C(=N/OCC(=O)O)CC[C@@]43C)[C@@H]1CC[C@@H]2O			inactive	inactive
